Bioassay records: PubChem BioAssay, National Center for Advancing Translational Sciences (NCATS)
Shown is part of a subset that was picked to be rich in hits.
Pf Dd2 growth: inhibitors of Plasmodium falciparum Dd2 growth | Potency, µM (highest dose often 28.9 µM), usual class: inhibitors | hit rate 4.3% among 120,000 | P. falciparum Dd2 growth, SYBR Green, 72 h; active = well fitted inhibition curve with a large enough effect; note: nearly all actives have a fitted effect of over 65% in size
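Infected erythrocytes (Dd2, 0.3% parasitemia, 2.5% hematocrit final) are added to compound in RPMI-1640/Albumax II medium, grown 72 h at 37C in low oxygen, then lysed with saponin/Triton-X containing SYBR Green and read by fluorescence.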
A number is an active result; [ ] = dose if it differs, or a comment.

For COc1ccc(C)cc1NC(=O)Cn1nc2n(c1=O)CCCCC2 the results were Pf Dd2 growth inactive.
Screening CCCCCCNc1ncnc2c1sc1nc(N3CCOCC3)c3c(c12)CCCC3 returned Pf Dd2 growth 8.9µM.
Screening N#Cc1ccc(CN2CCC3(CC2)CC(=O)c2ccc(Cl)cc2O3)cc1 returned Pf Dd2 growth 11.2µM.
CN1C(=O)C2(CCN(C(=O)c3cccc(F)c3)C2)c2ccccc21 (stereo not given) was read as Pf Dd2 growth inactive.
Screening O=C1CCN(Cc2cccnc2)CCCC(C(=O)N2CCOCC2)CCN1 (stereo not given) returned Pf Dd2 growth inactive.
O=C(CCOc1ccccc1)N[C@@H]1CCNC[C@H]1O was read as Pf Dd2 growth inactive.
CCOc1ccccc1C(=O)N1CCCn2ccnc2C1CC (stereo not given) was read as Pf Dd2 growth inactive.
Screening CCn1cc(S(=O)(=O)c2ccccc2)c(=O)c2cc(F)c(N3CCN(c4ccccc4)CC3)cc21 returned Pf Dd2 growth 3.2µM.
For CCNC(=O)N[C@H]1CO[C@H]2[C@@H]1OC[C@@H]2Nc1nccc(-c2ccc(OC)cc2)n1 the results were Pf Dd2 growth inactive.
COC(=O)CNC(=O)c1cc(-c2cnccc2Cl)c2cccn2n1 was read as Pf Dd2 growth inactive.
For c1ccc2[nH]c(CCCn3ccnc3-c3cc4n(n3)CCCNC4)nc2c1 the results were Pf Dd2 growth inactive.
Screening Cc1cccc(CCNC(=O)[C@@H]2C[C@@H](O)CN2C2CCNCC2)c1 returned Pf Dd2 growth inactive.
COc1ccc(C(CC(=O)N2CCCC2)c2cn(Cc3ccccc3)c3ccccc23)cc1OC (stereo not given) was read as Pf Dd2 growth inactive.
For CC(=O)NCc1cn[nH]c1-c1ccc(Cl)cc1 the results were Pf Dd2 growth inactive.
For CCCCNC(=O)c1ccc2c(c1)N(CC)C(=O)c1ccccc1S2 the results were Pf Dd2 growth inactive.
`c1ccc(COc2ccc(CN3CCN(C4CCNC4)CC3)cc2)cc1` (stereo not given) gave Pf Dd2 growth 8.9µM.
For CC(=O)N1CCN(C2CCNCC2)C(=O)C1 the results were Pf Dd2 growth inactive.
Screening Fc1ccc(OC2CN(Cc3ccc(C(F)(F)F)cc3)C2)c(F)c1 returned Pf Dd2 growth inactive.
For O=C(CSc1nc(-c2ccc(Cl)cc2)nc2c1Cc1ccccc1O2)N1CCCCC1 the results were Pf Dd2 growth inactive.
`Cc1cc(C)cc(NC(=O)c2nnn(Cc3cccc(Br)c3)c2N)c1` gave Pf Dd2 growth inactive.
Screening COCCOC1CCN(S(=O)(=O)Cc2ccccc2F)CC1 returned Pf Dd2 growth inactive.
`CC(C)CCN1C(=O)CC[C@]2(C(=O)N3CCOCC3)CCCC[C@@H]12` gave Pf Dd2 growth inactive.
For CCNC(=O)N1CCCC1c1noc(CCC(=O)N2CCN(c3ccccc3)CC2)n1 (stereo not given) the results were Pf Dd2 growth inactive.
`CCC(C)NC(=O)N1CCCN(S(=O)(=O)c2ccccc2)CCC(=O)NCC1` (stereo not given) gave Pf Dd2 growth inactive.
For CCSc1ncc(CN2CC[C@@H](NC(=O)c3cnccn3)[C@H](O)C2)cn1 the results were Pf Dd2 growth inactive.
For CCOc1ccc(C(=O)N2CCC(Cc3nc(-c4cnccn4)no3)CC2)cc1OCC the results were Pf Dd2 growth inactive.
`CCCNC(=O)N1CCC(c2noc(-c3ccccn3)n2)C1` (stereo not given) gave Pf Dd2 growth inactive[5.79 µM].
CN1CC(=O)N(C2CCC2)Cc2c(NCc3cccs3)ncnc21 was read as Pf Dd2 growth inactive.
`O=C(C[C@@H]1C[C@H]2O[C@H](CNC3CCC3)[C@@H](O)[C@H]2O1)N1CCC(F)(F)C1` gave Pf Dd2 growth inactive.
For O=C(NCc1ccc(F)cc1)c1ccc(CN2C(=O)NC3(CCOCC3)C2=O)cc1 the results were Pf Dd2 growth inactive.
`CNC(=O)NC[C@H]1CCN(C2CCSCC2)C[C@H]1N(C)C` gave Pf Dd2 growth inactive.
CC1(C)[C@H]2CC[C@@H](CNC(=O)c3cc(F)ccc3Br)[C@@H]1C2 was read as Pf Dd2 growth inactive.
`Cc1cc(C)cc(C(=O)N2CCCC(n3cc(-c4nc(C(C)C)no4)nn3)C2)c1` (stereo not given) gave Pf Dd2 growth inactive.
Screening O=C(O)c1ccccc1C(=O)N1C[C@@H]2C[C@H]1C(=O)N(Cc1ccccc1)c1ccccc1O2 returned Pf Dd2 growth inactive.
Screening CCOc1cc(=O)n2c(c1C(=O)Nc1cccc(C)c1C)CCCC2 returned Pf Dd2 growth inactive.
For COc1ccc(C(=O)/C=C/c2cn(CC(O)CN3CCc4ccccc43)c3ccccc23)cc1 (stereo not given) the results were Pf Dd2 growth inactive.
NC(=O)[C@@H]1CN(C(=O)CC2=CCCCC2)C[C@H]1COc1ccccc1 was read as Pf Dd2 growth inactive.
Cc1ccc(C(CC(=O)N2CCC(C)CC2)c2cn(C)c3ccccc23)cc1 (stereo not given) was read as Pf Dd2 growth inactive.
CN1CCC(N2CC[C@@H]3[C@H]2C(=O)NC[C@H](CCC(=O)NCc2ccco2)N3C)CC1 was read as Pf Dd2 growth inactive.
For COC1C(=O)N(c2cccc(F)c2)C12CCN(C(=O)C(C)C)CC2 (stereo not given) the results were Pf Dd2 growth inactive.
`Cc1noc(-c2ccc(OC3CN(C(=O)NC4CCCCC4)C3)cc2)n1` gave Pf Dd2 growth inactive[5.79 µM].
Screening COc1cc2nc(SCC(=O)Nc3cccc(C)c3)n3nc(CCn4c(C)nc5ccccc54)nc3c2cc1OC returned Pf Dd2 growth 2.2µM.
Cc1ccc(Cn2ccn(Cc3cccc(C(F)(F)F)c3)c(=O)c2=O)cc1 was read as Pf Dd2 growth inactive.
`C=CCN1CCN(C(=O)[C@@H]2Cc3c[nH]c4cccc(c34)[C@H](CC(C)C)N2)CC1` gave Pf Dd2 growth 11.2µM.
For CCOc1cc(CN2CCC(C(Cc3ccccc3F)N(C)C(=O)c3cccs3)CC2)ccc1O (stereo not given) the results were Pf Dd2 growth 3.98µM.
For Cc1ccc(F)cc1S(=O)(=O)N1CCC(CC(=O)NCc2ccccc2)C1 (stereo not given) the results were Pf Dd2 growth inactive.
For CCNC(=O)N1CCC(c2noc(COCCOC)n2)CC1 the results were Pf Dd2 growth inactive.
`CN1CCCCC(CC(=O)Nc2ccc3c(c2)OCCO3)C1=O` (stereo not given) gave Pf Dd2 growth inactive.
O=C(NC1CCN(c2cc(-c3ccc(Cl)cc3)[nH]n2)C1)c1ccccc1Br (stereo not given) was read as Pf Dd2 growth inactive.
Screening CN1CCC(Oc2ccc(NC(=O)c3ccncc3)cn2)C1 (stereo not given) returned Pf Dd2 growth inactive.
For O=C(Cc1ccccc1)NCC1CN(C(=O)Cc2cccc(Oc3ccccc3)c2)CC12CN(c1ccccc1)C2 (stereo not given) the results were Pf Dd2 growth inactive.
CC(=O)N[C@H]1C[C@@H](Cc2cc(CC(C)C)on2)C1(C)C was read as Pf Dd2 growth inactive.
For O=C1CO[C@H]2CCN(Cc3ccccc3Cl)CC[C@@H]2N1c1ccccc1 the results were Pf Dd2 growth inactive.
